Bioassay records (PubChem BioAssay)
RN4220 kill: growth inhibition of S. aureus RN4220, primary screen, OD600 | 16 h | 0.33% of 330,000 active | inhibition, % (no concentration beside the values); in the data active means inhibition above about 85%;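 further: plate controls were untreated cells for no effect and reference antibiotic for full effect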
ugtP null kill: growth inhibition of ugtP-null S. aureus, primary screen, RN4220 ugtP deletion, OD600. 16 h. growth inhibition, % (no concentration beside the values). 0.54% of 330,000 active. AID 1259309, 2017; in the data active means growth inhibition above about 68%;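 further: plate controls were untreated wells for no effect and antibiotic for full effect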
PrP UTR inh: inhibition of PrP 5' UTR reporter expression; 0.35% of 340,000 active; inhibition, % (concentration not given with the values); cell-based PrP 5' UTR mRNA reporter, plate reader; in the data active means inhibition above about 52%; further: 0 = median of the neutral control wells
PfHsp40 yeast: rescue of yeast from PfHsp40 toxicity, primary screen, S. cerevisiae, ATP luminescence; S. cerevisiae expressing PfHsp40, growth rescue; growth rescue, % at 12.5 µM; 0.68% of 340,000 active; AID 504582, 2011; in the data active means growth rescue above about 28%, passing the limit was not always enough;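 further: yeast W303a lacking pdr1 and pdr3 grown in galactose medium; growth measured after three days at 30 °C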
TcdB inh: TcdB glycohydrolase inhibitors, primary screen, biochemical, single point, plate reader; Toxin B (Clostridioides difficile), P18177; TcdB glycohydrolase enzymatic assay; inhibition, % at 9.99 µM; 0.24% of 350,000 active; in the data active means inhibition above about 10%
Active calls of the source: *; . = no result given; ! = not active in a repeat. Most compounds without a hit are left out; they make up all but 1.2% or so of the library.

SMILES | RN4220 kill | ugtP null kill | PrP UTR inh | PfHsp40 yeast | TcdB inh
O=C(O)c1ccccc1NS(=O)(=O)c1cccc(C(F)(F)F)c1 | 1 | 0 | -13 | -1 | .
CCOC(=O)c1cnc(-c2ccccc2)nc1Oc1ccccc1 | -6 | 86* | -16 | 0 | .
O=C(N[C@@H](Cc1ccccc1)C(=O)N[C@@H](Cc1ccccc1)C(=O)O)OCc1ccccc1 | . | . | -25 | -1 | 1
O=C(c1ccccc1F)N1CC(=O)N2[C@H](C1)[C@@H](c1ccc(-c3ccccc3)cc1)[C@@H]2CO | . | . | . | . | 0
CCn1cc(C(=O)O)c(=O)c2cc(F)c(N3CCNCC3)cc21 | . | . | 12 | 16 | .
CCC(C)Sc1cccc(-c2nc3ccccn3c2NCc2ccccc2)c1 (stereo not drawn) | 0 | 11 | 9 | 219* | 0
CC1CC[C@]2(C(=O)O)CC[C@]3(C)C(=CCC4[C@@]5(C)CCC(O)C(C)(C)C5CC[C@]43C)C2C1C (stereo partly drawn) | 100* | 100* | . | . | .
O=C(NNC(=O)c1cc2ccccc2cc1O)Nc1ccccc1F | 7 | -8 | -25 | 120* | -2
COCCNC(=O)C[C@H]1C[C@H]2c3cc(NC(=O)c4cccnc4)ccc3O[C@H]2[C@H](CO)O1 | . | . | . | . | 0
O=C(N/N=C/c1ccc(O)cc1)NC12CC3CC(CC(C3)C1)C2 | . | . | -23 | 1 | 19*
O=c1c2ccccc2nc(COc2ccccc2)n1/N=C/c1ccc(O)cc1O | . | . | -2 | 52* | 3
CCc1ccc(-c2cn(C3CCCCC3)c(=S)[nH]2)cc1 | 27 | 11 | -28 | 91* | -1
CC(=O)Nc1ccc(S(=O)(=O)Nc2nc3ccccc3nc2-n2ccc(=NC(=O)c3ccc(F)cc3)cc2)cc1 | . | . | -4 | -1 | 16*
CC1CCN(CC(=O)N2CCCc3c2c(=O)oc2ccc(OCc4ccccc4)cc32)CC1 | 14 | 13 | -2 | -1 | .
N#CC(C#N)=NNc1ccc(-n2ccc(C(F)(F)F)n2)cc1 | . | . | -9 | 186* | -2
COc1ccc(S(=O)(=O)NC2CCCCC2)c(C)c1C | 2 | -2 | 0 | 86* | .
CC1=C(C(=O)O)N2C(=O)C(NC(=O)c3nn(C)c(C)c3Cl)C2SC1 (stereo not drawn) | 19 | 23 | 1 | 1 | 1
CCCCCCn1c(=O)c(C(=O)NN=Cc2cccc(F)c2)c(O)c2ccccc21 | 60 | 100* | . | . | .
COC1=C(c2ccccc2)C(=O)c2ccccc2C1=O | 57 | 57 | -30 | 224* | .
C[C@@H]1CCCCO[C@@H](CN(C)C(=O)C2CCCCC2)[C@@H](C)CN([C@H](C)CO)C(=O)c2cc(NS(=O)(=O)c3ccc(F)cc3)ccc2O1 | . | . | . | . | 0
Cc1cc(N/N=C/c2ccccc2[N+](=O)[O-])nc(-n2nc(C)cc2C)n1 | . | . | -13 | 55* | -1
O=C(Cc1ccccc1)c1ccc(O)cc1 | -3 | 29 | -48 | 2 | 1
COc1cc(-c2ccc3c(=O)c4ccccc4n(C)c3c2)cc(OC)c1OC | . | . | -3 | 28* | 1
COc1ccc(S(=O)(=O)N(C)C[C@@H]2Oc3ccc(NC(=O)CCN4CCOCC4)cc3CC(=O)N([C@H](C)CO)C[C@@H]2C)cc1 | . | . | . | . | -3
CCCC#Cc1cnc2c(c1)C(=O)N([C@H](C)CO)C[C@H](C)[C@@H](CN(C)C(=O)c1ccc3c(c1)OCO3)O2 | . | . | . | . | 0
SMILES | RN4220 kill | ugtP null kill | PrP UTR inh | PfHsp40 yeast | TcdB inh
Cc1ccc(NCSc2ccc(Cl)cc2)cc1 | 4 | 6 | -60 | 0 | 2
CC(=O)NCCc1c(C)n(Cc2ccccc2)c2ccccc12 | 2 | 0 | -20 | 64* | 2
CC(=O)Nc1cc2c(cc1[N+](=O)[O-])-c1ccccc1C2=NO | . | . | -24 | 1 | 0
COc1cc2c(cc1OC)C(c1ccccc1)NCC2 (stereo not drawn) | 1 | 2 | -16 | 2 | -1
COc1ccc(NC(=O)Nc2ccc3c(c2)CC(=O)N([C@H](C)CO)C[C@H](C)[C@H](CN(C)C(=O)Nc2ccccc2)O3)cc1 | . | . | . | . | 0
C[C@@H]1CN([C@H](C)CO)C(=O)c2cc(NS(=O)(=O)c3ccc(F)cc3)ccc2O[C@H]1CN(C)Cc1ccc(-c2ccccc2)cc1 | . | . | . | . | 1
COc1ccc(-c2ccc3c(c2)C2CC3CCN2Cc2ccc(OC(F)(F)F)cc2)cc1 (stereo not drawn) | -3 | 89* | -25 | -2 | 0
O=C(NC(=S)NNC(=O)c1ccccc1F)c1cccnc1 | 16 | -4 | . | . | 15*
COc1cc2c(cc1O)CC[n+]1cc3c(OC)c(OC)ccc3cc1-2 | 5 | 1 | -27 | -1 | 13*
O=C(CC1CC=CCCCC(=O)OCC(c2ccccc2)NC1=O)NCCO (stereo not drawn) | 3 | 0 | . | . | .
COc1ccc(CC(=O)C2C(=O)N(C)c3ccccc32)cc1OC (stereo not drawn) | . | . | -8 | -2 | 11*
CNC(C(=O)c1ccccc1)C(OC)c1cccc([N+](=O)[O-])c1 (stereo not drawn) | 6 | 1 | -21 | -1 | 21*
Cc1cc[n+](CC[n+]2ccc(C)cc2)cc1 | 7 | 4 | -5 | 1 | 1
O=C1Nc2ccc(Br)cc2C12NNc1ccccc1O2 (stereo not drawn) | 85 | 97* | -65 | 2 | 2
CCOC(=O)C1=C(c2ccccc2)c2ccccc2OC1C(=O)OCC (stereo not drawn) | 4 | 89* | -30 | 0 | 1
COc1ccc(-c2ccc3c(c2)[C@H]2[C@H](CCN2C(=O)Cc2cccnc2)[C@@H](CO)N3C)cc1 | . | . | . | . | 11*
Cc1cc(C)c2c(N=NN3CCCCC3)[nH]nc2n1 | 13 | 54 | -8 | 86* | 1
O=C(O)C/C(=C\c1ccc(Cl)cc1)c1nc2ccccc2o1 | 18 | -13 | -19 | 135* | 0
S=C1NC[C@H](CC2CCCCC2)N1CC1CCCCC1 | . | . | -20 | 98* | 1
CCC(=O)Nc1ccc2c(c1)C(=O)N(C)[C@H]1CC[C@@H](CC(=O)NCc3ccccc3Cl)O[C@@H]1CO2 | . | . | . | . | 0
COc1ccc(NC(=O)N2C[C@H](O)COC[C@H]3O[C@H](CC(=O)N4CCN(C)CC4)CC[C@@H]32)cc1 | . | . | . | . | 0
COc1ccc(-c2cc(C3CCN(c4cc(Cl)nc(N)n4)CC3)[nH]n2)cc1 | -7 | 95* | 5 | 3 | .
C[C@@H]1CN([C@@H](C)CO)S(=O)(=O)c2ccc(C#Cc3ccccc3)cc2O[C@@H]1CN(C)C(=O)CN(C)C | . | . | . | . | 2
Cn1cnc(S(=O)(=O)N2C[C@@H](O)COC[C@@H]3O[C@@H](CC(=O)NC4CCCC4)CC[C@H]32)c1 | . | . | . | . | 0
